This is an account of results in PubChem BioAssay (EPA / NIEHS).

Inconclusive results are not listed. The source made the active and inactive calls. How the source made its calls: active means hit-call score of the fitted dose curve at least 0.9, where 1 is the maximum; inconclusive means response in the unintended direction; inactive means score below 0.9.

The target of experiment [1] is human CYP2C9, CYP2C9 (gene 1559) (UniProt P11712). Description: NVS_ADME_hCYP2C9: NovaScreen (NVS) CYP450-related Enzyme Activity (ADME) Assay for human CYP2C9 (AID 2283108). In short, it runs like this: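 Recombinant human CYP2C9 expressed in SF9 cells, fluorogenic substrate, fluorescence read 0.75 h after dosing. Chemicals first run in duplicate at 10 uM, with actives followed in concentration series; loss of signal versus acetonitrile baseline.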

Experiment [2] has as its target human Phosphoinositide 3-kinase alpha (PI3Ka), PIK3CA (gene 5290) (UniProt P42336). Briefly: NVS_ENZ_hPI3Ka: NovaScreen (NVS) Enzymatic Assay for human Phosphoinositide 3-kinase alpha (PI3Ka) (AID 2283196). The essentials:
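Fluorescence/mobility-shift readout of substrate conversion by recombinant enzyme, 1 h post-dosing. Primary screen in duplicate at 25 uM; actives (e.g. ≥30% inhibition) retested in singleton concentration-response, top concentration 50 uM.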

For experiment [3], the target named is sheep Cyclooxygenase-1 (Cox1), PTGS1 (gene 443551) (UniProt P05979). Description: NVS_ENZ_oCOX1: NovaScreen (NVS) Enzymatic Assay for sheep Cyclooxygenase-1 (Cox1) (AID 2283239).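 Further: actives reduce cyclooxygenase activity so potencies are for inhibitors.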 The essentials:
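Cell-free colorimetric assay of enzyme activity in a native extract of ovine seminal vesicles. Absorbance was read 0.66 hour after compound addition. Loss of signal relative to the DMSO negative control was scored, with actives from the 25 uM duplicate primary screen retested in concentration series.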

Experiment [4] concerns the target human Esterase Plasma (ES), BCHE (gene 590) (UniProt P06276). Description: NVS_ENZ_hES: NovaScreen (NVS) Enzymatic Assay for human Esterase Plasma (ES) (AID 2283157). In short, it runs like this: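 Human plasma-derived enzyme, cell-free, colorimetric readout at 0.25 h. Primary screen 25 uM in duplicate; hits (e.g. ≥30% inhibition) rerun singleton up to 50 uM. DMSO = negative control/baseline.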

Experiment [5] addresses human Caspase 5 (CASP5), CASP5 (gene 838) (UniProt P51878). Description: NVS_ENZ_hCASP5: NovaScreen (NVS) Enzymatic Assay for human Caspase 5 (CASP5) (AID 2283137). The essentials: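 Loss of fluorescent signal versus DMSO scored for E. coli-derived human CASP5 cleaving a fluorescent substrate, 2 h post-dosing; compounds first tested at 25 uM in duplicate, hits rerun in concentration series with 50 uM top concentration.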

Experiment [6] addresses human Beta-secretase (BACE), BACE1 (gene 23621) (UniProt P56817). Description: NVS_ENZ_hBACE: NovaScreen (NVS) Enzymatic Assay for human Beta-secretase (BACE) (AID 2283140).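 Further: hits are inhibitors that reduce fluorescent substrate signal versus DMSO.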 In short, it runs like this:
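Enzyme from SF9 cells was incubated 1 hour with compound and fluorogenic substrate, activity read by fluorescence. Single-concentration duplicates at 25 uM preceded concentration-response follow-up; fitting relative to DMSO baseline.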

Experiment [7] has as its target Cytochrome P450 2C19 (Homo sapiens) (UniProt P33261). Description: NVS_ADME_hCYP2C19: NovaScreen (NVS) CYP450-related Enzyme Activity (ADME) Assay for human CYP2C19 (AID 2283113).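 Further: potency for inhibition seen as loss of fluorescent signal.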 In short, it runs like this: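 Cell-free assay of recombinant human CYP2C19 expressed in insect cells, with a fluorogenic substrate; fluorescence intensity read 1 hour after dosing. Loss of signal relative to acetonitrile negative control indicates inhibition. Primary screen at 10 uM in duplicate, then concentration series.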

The target in experiment [8] is human Ephrin type-A Receptor 1 (EphA1), EPHA1 (gene 2041) (UniProt P21709). Briefly: NVS_ENZ_hEphA1: NovaScreen (NVS) Enzymatic Assay for human Ephrin type-A Receptor 1 (EphA1) (AID 2283158).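 Further: activity is signal loss versus DMSO meaning EphA1 kinase inhibition.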 The essentials: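 Cell-free enzymatic assay with recombinant EphA1 and fluorescent substrate; product separated by electrophoretic mobility shift, fluorescence intensity read 1 hour after dosing. Loss of signal versus DMSO baseline; primary duplicate screen at 25 uM, actives followed to 50 uM top concentration.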
Sequence of human Ephrin type-A Receptor 1 (EphA1), EPHA1 (gene 2041) (P21709 whole entry, looked up): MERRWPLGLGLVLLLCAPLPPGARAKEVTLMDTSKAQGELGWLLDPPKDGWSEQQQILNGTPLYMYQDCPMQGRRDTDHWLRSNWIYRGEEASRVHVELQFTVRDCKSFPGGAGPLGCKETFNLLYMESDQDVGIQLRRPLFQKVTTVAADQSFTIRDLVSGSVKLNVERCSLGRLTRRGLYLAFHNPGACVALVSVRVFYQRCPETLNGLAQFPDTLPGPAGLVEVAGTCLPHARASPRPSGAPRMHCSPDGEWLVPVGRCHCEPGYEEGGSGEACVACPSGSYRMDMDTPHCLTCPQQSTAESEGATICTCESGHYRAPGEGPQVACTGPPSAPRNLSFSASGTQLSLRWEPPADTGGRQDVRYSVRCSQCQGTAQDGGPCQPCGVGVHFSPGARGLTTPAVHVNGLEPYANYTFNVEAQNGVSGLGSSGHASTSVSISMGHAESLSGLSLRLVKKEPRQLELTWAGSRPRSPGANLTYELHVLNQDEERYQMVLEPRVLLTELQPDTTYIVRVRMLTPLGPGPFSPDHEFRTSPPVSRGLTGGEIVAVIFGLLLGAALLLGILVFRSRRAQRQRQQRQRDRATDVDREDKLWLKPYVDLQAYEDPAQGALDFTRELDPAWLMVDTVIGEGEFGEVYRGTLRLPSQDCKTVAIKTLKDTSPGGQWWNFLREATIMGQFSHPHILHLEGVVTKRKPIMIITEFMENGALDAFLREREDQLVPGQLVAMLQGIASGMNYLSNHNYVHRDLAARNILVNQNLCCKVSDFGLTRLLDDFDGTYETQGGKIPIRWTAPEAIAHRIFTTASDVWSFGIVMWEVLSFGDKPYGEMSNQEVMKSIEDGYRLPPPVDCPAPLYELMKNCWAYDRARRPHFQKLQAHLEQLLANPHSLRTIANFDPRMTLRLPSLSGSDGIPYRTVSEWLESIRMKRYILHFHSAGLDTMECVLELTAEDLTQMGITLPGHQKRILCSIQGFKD

Experiment [9] addresses human Matrix Metalloproteinase-9 (MMP9), MMP9 (gene 4318) (UniProt P14780). Briefly: NVS_ENZ_hMMP9: NovaScreen (NVS) Enzymatic Assay for human Matrix Metalloproteinase-9 (MMP9) (AID 2283190).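 Further: cell-free recombinant MMP9 protease activity read by fluorescent substrate signal; active means inhibition seen as loss of fluorescence signal versus DMSO.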 In short, it runs like this: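 Extracted enzyme, fluorescent substrate, 1 h post-dose read. Single conc 25 uM in duplicate, then concentration series for actives. Activity = signal loss relative to DMSO negative control.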

The target in experiment [10] is human Phosphodiesterase 10 (PDE10), PDE10A (gene 10846) (UniProt Q9Y233). Description: NVS_ENZ_hPDE10: NovaScreen (NVS) Enzymatic Assay for human Phosphodiesterase 10 (PDE10) (AID 2283195). In short, it runs like this: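 Biochemical single-readout PDE10A assay, cell-free, extracted protein. Compounds first screened at 25 uM in duplicate, hits then titrated to 50 uM max. Activity measured after 1 h; loss-of-signal fitted against DMSO negative control.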

The target of experiment [11] is human Vascular Endothelial Growth Factor Receptor 1 (VEGFR1), FLT1 (gene 2321) (UniProt P17948). Briefly: NVS_ENZ_hVEGFR1: NovaScreen (NVS) Enzymatic Assay for human Vascular Endothelial Growth Factor Receptor 1 (VEGFR1) (AID 2283226). The essentials:
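Kinase activity of recombinant human VEGFR1 was read by fluorescence after electrophoretic separation of product from substrate, 1 h post-dosing; initial duplicate single-point testing at 25 uM, followed by concentration-series follow-up, with DMSO as baseline.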

For experiment [12], the target named is Mitogen-activated protein kinase 3 (Homo sapiens) (UniProt P27361). Description: NVS_ENZ_hMAPK3: NovaScreen (NVS) Enzymatic Assay for human Mitogen-Activated Protein Kinase 3 (MAPK 3) (AID 2283177). In short, it runs like this:
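Chemicals were first tested in duplicate at 25 uM, with hits re-run as concentration series (max 50 uM). Recombinant enzyme activity, measured 1 h post-dose in a cell-free format, was read by fluorescence/mobility shift relative to DMSO.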

The target in experiment [13] is human Vascular Endothelial Growth Factor Receptor 3 (VEGFR3), FLT4 (gene 2324) (UniProt P35916). Briefly: NVS_ENZ_hVEGFR3: NovaScreen (NVS) Enzymatic Assay for human Vascular Endothelial Growth Factor Receptor 3 (VEGFR3) (AID 2283229). In short, it runs like this:
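Chemicals first run in duplicate at 25 uM, with actives re-tested in concentration series to a top of 50 uM. Recombinant VEGFR3 activity measured after 1 h via fluorescence with mobility-shift product separation; inhibition fitted relative to DMSO.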

Experiment [14] has as its target human Vascular Endothelial Growth Factor Receptor 2 (VEGFR2), KDR (gene 3791) (UniProt P35968). Briefly: NVS_ENZ_hVEGFR2: NovaScreen (NVS) Enzymatic Assay for human Vascular Endothelial Growth Factor Receptor 2 (VEGFR2) (AID 2283230). The essentials: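 Cell-free recombinant VEGFR2 kinase, fluorescent substrate with electrophoretic mobility-shift separation; read 1 h after dosing. Screened at 25 uM in duplicate, hits to concentration-response up to 50 uM; loss-of-signal versus DMSO.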

Experiment [15] addresses human Phosphodiesterase 5 (PDE5), PDE5A (gene 8654) (UniProt O76074). Briefly: NVS_ENZ_hPDE5: NovaScreen (NVS) Enzymatic Assay for human Phosphodiesterase 5 (PDE5) (AID 2283194). The essentials:
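Screening began in duplicate at 25 uM, with actives taken into concentration-response. Enzyme activity of recombinant PDE5 toward its substrate was measured at 1 h by fluorescence mobility-shift detection, relative to DMSO controls.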

Sequence of human Beta-secretase (BACE), BACE1 (gene 23621) (P56817 whole entry, looked up): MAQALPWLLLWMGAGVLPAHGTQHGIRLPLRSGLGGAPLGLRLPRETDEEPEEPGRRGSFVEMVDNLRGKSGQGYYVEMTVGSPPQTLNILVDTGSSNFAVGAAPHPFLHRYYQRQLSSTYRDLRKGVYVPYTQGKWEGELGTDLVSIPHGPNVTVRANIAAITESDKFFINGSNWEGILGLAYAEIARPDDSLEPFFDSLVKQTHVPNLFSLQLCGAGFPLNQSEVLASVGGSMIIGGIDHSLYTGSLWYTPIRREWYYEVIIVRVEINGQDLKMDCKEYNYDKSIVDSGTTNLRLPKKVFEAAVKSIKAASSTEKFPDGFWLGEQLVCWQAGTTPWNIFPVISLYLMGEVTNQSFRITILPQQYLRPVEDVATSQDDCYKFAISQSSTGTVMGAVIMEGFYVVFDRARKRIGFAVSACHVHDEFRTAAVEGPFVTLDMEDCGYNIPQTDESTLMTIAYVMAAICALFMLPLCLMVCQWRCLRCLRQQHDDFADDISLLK
Sequence of human Matrix Metalloproteinase-9 (MMP9), MMP9 (gene 4318) (P14780 whole entry, looked up): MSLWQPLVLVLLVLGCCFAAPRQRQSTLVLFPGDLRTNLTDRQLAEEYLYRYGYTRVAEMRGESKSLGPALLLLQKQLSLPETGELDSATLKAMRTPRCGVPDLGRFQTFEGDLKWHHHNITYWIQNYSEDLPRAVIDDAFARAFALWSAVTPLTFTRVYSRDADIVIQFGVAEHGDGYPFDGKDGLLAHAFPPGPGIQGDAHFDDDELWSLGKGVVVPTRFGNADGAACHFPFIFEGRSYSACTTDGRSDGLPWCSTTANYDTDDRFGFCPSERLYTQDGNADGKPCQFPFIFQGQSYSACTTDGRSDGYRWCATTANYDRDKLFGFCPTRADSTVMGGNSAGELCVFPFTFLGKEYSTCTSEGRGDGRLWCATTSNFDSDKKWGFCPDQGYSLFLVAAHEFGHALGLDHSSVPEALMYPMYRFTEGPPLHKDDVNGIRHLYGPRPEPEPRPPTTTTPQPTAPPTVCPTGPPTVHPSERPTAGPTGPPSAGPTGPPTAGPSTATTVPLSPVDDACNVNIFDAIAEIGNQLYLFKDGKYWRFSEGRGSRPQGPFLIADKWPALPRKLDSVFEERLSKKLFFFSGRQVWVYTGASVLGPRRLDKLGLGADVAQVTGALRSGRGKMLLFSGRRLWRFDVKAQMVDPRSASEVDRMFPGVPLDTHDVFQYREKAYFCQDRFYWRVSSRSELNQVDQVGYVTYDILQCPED
Sequence of human Phosphoinositide 3-kinase alpha (PI3Ka), PIK3CA (gene 5290) (P42336 whole entry, looked up): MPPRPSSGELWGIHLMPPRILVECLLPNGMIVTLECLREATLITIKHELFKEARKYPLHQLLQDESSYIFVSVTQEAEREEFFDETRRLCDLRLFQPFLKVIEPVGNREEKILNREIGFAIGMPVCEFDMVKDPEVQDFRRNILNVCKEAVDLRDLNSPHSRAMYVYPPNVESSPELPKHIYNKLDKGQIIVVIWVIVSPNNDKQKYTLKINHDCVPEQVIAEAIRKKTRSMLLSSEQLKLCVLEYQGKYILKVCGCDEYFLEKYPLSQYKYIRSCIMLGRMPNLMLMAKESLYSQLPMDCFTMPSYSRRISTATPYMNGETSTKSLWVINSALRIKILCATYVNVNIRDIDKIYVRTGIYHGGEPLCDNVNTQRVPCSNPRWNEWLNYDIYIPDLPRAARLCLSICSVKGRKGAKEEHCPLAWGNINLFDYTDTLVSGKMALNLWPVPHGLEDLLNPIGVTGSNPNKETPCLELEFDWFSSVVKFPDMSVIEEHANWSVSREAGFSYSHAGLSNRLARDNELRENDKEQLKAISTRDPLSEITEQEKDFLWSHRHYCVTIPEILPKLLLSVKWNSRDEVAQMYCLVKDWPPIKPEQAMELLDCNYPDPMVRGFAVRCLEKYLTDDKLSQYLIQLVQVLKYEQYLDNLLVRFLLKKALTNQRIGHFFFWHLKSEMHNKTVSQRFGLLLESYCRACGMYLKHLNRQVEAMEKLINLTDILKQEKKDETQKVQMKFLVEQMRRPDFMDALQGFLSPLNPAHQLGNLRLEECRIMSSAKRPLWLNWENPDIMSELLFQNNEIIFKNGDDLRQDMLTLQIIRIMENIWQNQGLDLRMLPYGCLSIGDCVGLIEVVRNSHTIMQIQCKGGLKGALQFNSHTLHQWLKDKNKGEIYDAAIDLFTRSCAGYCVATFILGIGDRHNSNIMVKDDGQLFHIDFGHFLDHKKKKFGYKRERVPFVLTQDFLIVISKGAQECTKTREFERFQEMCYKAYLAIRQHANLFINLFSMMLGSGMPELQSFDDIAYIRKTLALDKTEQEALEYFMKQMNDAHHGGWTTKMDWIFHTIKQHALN
Sequence of human Caspase 5 (CASP5), CASP5 (gene 838) (P51878 whole entry, looked up): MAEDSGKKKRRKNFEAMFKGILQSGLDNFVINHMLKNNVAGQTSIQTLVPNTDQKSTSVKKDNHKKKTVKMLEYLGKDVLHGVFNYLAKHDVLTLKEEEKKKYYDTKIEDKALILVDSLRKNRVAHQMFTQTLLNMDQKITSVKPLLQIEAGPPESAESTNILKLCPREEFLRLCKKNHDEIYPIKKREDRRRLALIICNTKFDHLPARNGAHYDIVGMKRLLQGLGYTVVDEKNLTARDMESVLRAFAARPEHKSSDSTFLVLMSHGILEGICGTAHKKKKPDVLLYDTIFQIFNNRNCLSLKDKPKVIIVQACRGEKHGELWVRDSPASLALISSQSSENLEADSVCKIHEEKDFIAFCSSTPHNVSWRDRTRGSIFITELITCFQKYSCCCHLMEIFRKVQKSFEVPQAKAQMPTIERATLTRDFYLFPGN
Sequence of human Vascular Endothelial Growth Factor Receptor 1 (VEGFR1), FLT1 (gene 2321) (P17948 whole entry, looked up): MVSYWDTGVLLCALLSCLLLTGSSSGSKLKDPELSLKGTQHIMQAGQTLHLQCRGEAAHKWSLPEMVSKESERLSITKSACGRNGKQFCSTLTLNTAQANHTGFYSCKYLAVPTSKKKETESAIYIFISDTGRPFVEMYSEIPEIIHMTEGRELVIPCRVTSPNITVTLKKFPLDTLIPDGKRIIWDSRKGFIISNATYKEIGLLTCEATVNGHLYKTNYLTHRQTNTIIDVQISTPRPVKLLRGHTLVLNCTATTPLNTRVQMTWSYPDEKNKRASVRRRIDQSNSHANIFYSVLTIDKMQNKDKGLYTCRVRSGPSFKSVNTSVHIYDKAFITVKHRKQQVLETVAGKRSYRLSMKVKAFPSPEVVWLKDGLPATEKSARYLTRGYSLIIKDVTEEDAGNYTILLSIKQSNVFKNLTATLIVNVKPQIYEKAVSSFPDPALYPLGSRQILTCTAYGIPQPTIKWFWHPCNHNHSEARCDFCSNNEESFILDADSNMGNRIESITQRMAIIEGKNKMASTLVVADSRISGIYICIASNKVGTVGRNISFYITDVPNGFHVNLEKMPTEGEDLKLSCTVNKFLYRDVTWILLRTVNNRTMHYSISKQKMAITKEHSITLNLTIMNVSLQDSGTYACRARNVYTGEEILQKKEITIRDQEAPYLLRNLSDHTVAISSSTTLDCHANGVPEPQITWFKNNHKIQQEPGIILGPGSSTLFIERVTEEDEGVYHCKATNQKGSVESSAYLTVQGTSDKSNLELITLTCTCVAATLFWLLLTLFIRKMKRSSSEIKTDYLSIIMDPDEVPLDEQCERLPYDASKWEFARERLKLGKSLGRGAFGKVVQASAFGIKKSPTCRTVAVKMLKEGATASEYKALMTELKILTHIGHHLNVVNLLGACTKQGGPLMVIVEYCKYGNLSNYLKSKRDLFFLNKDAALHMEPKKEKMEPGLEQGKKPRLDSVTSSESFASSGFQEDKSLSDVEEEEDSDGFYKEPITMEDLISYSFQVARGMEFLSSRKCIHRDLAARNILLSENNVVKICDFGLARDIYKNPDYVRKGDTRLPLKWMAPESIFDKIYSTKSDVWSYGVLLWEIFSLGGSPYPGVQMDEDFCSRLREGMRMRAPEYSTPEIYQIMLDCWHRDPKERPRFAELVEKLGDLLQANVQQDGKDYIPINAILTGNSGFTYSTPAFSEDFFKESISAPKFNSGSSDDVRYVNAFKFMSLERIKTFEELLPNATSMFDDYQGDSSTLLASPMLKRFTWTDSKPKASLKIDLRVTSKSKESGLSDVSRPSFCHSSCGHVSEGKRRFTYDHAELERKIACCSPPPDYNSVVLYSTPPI

In the case of `COc1cc(Cl)c(OC)cc1N`, the molecule was called inactive in [1] and in [2]. Further, the AC50 (in general, the concentration at which the activity in the assay is half-maximal) in [3] is 25 µM (active).

Consider `CC(C)(C)CC(C)(C)c1ccc(OCCOCC[N+](C)(C)Cc2ccccc2)cc1`, for which the AC50 was 0.791 µM (active) in experiment [4] and 9.05 µM (active) in experiment [2].

As for `O=C1c2ccccc2C(=O)c2c(O)ccc(O)c21`, the figures for the AC50 in experiment [5] and in [6] were 7.12 µM (active) and 25 µM (active), respectively.

Take `Cc1cc(CCC(=O)OCCOCCOCCOC(=O)CCc2cc(C)c(O)c(C(C)(C)C)c2)cc(C(C)(C)C)c1O`: the AC50 in experiment [7] was 2.45 µM (active).

As to `CC(C)(N=C=O)c1cccc(C(C)(C)N=C=O)c1`, the result in experiment [6] and in experiment [8] was inactive. Further, the AC50 in experiment [9] is 0.933 µM (active); in experiment [2], 9.87 µM (active).

In the case of `c1ccc(Oc2ccccc2)cc1`, the result in experiment [5] and in experiment [9] was inactive.

For the molecule `C=C(C)C(=O)OCCOCCOCCOCCOC(=O)C(=C)C`, in experiment [8], the AC50 was 35.3 µM (active).

As for `Oc1c(Cl)cc(Cl)c(Cl)c1Cc1c(O)c(Cl)cc(Cl)c1Cl`, the AC50 in [5] was 2.9 µM (active); in [6], 1.21 µM (active); in experiment [2] it was 1.96 µM (active); in experiment [11], 2.93 µM (active); in [3], 15.6 µM (active). Further, in experiment [10], the outcome was inactive.

Consider `COC(C)(C)CCO`, for which the molecule was classed as inactive in experiment [6].

As to `CCOCCOCCOCC`, the call in experiment [6] was inactive. Moreover, in experiment [9], the AC50 is 15.4 µM (active).

Turning to `COCCOC(=O)c1ccccc1C(=O)OCCOC`, the AC50 in experiment [4] is 18.6 µM (active). Also, the outcome in experiment [8], in [2] and in experiment [11] was inactive.

Turning to `CSCCC=O`, the AC50 is 0.29 µM (active) in [7] and 0.684 µM (active) in [9].

As to `CCN(CC)C(=O)N(CC)CC`, the AC50 in [8] was 25 µM (active).

Consider `O=C1OC[C@H](Cc2cccc(O)c2)[C@H]1Cc1cccc(O)c1`, for which the figures for the AC50 in experiment [7] and in [9] were 0.686 µM (active) and 5.03 µM (active), respectively.

Turning to `[O-]n1ccccc1=S.[O-]n1ccccc1=S.[Zn+2]`, the outcome in experiment [12], in experiment [13] and in [14] was inactive.

Consider `O=[N+]([O-])c1ccc(O)cc1C(F)(F)F`, for which the result in experiment [15] was inactive.

For the molecule `CCOC(=O)[C@@H](C)Oc1ccc(Oc2nc3ccc(Cl)cc3o2)cc1`, the molecule was classed as inactive in experiment [13].
